High-throughput results (PubChem BioAssay)
The sample as a whole holds a higher share of hits than the screen did.
Artemis inh: Artemis (human) endonuclease inhibition; AID 686954; recombinant Artemis, quenched FAM hairpin cleavage fluorescence; inhibition, % at 10 µM; hit rate 0.78% among 30,000; Q96SD1;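 active = at 10 µM dose, at least 30% inhibition, measured as corrected fluorescence normalized to stimulator and neutral control wells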
Target sequence (Q96SD1 whole entry, looked up): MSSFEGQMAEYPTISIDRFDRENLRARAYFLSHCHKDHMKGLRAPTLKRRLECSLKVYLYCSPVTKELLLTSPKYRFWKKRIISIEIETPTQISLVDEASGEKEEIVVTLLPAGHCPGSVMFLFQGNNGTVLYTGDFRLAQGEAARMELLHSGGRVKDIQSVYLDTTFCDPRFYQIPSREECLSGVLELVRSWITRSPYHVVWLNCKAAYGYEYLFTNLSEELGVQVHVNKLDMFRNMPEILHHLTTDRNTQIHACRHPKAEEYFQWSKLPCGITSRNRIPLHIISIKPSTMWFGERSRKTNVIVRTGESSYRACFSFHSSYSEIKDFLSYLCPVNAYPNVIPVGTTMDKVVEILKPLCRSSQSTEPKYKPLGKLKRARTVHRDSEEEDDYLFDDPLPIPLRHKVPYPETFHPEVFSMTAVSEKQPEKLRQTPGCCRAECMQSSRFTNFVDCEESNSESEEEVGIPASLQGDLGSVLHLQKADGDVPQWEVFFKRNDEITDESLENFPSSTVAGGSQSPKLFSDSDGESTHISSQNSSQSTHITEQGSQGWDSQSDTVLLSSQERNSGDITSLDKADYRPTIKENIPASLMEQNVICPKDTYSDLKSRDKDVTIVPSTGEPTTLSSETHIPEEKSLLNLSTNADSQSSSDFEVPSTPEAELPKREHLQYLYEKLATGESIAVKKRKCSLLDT
Active calls of the source: *.

SMILES	Artemis inh
Cc1nc(NC(=O)CSc2nc3cccnc3n2Cc2ccccc2)sc1C	7
CCc1ccc2nc(N3C(=O)C(O)=C(C(=O)c4ccco4)C3c3cccs3)sc2c1 (stereo not drawn)	43*
COc1ccc(-c2csc(NC(=O)C3CCCCN3S(=O)(=O)c3ccccc3)n2)cc1 (stereo not drawn)	10
CCOC(=O)c1c(C)[nH]c(C=Nc2ccc(OC)cc2)c1O	10
COc1ccc(C(=O)NCCCn2ccnc2)cc1	-4
Cc1ccc(NCN2C(=O)c3ccccc3C2=O)c(C)c1	-9
Cc1cc(C)n(-c2nc(NCC(C)O)c3c4c(sc3n2)CCCC4)n1 (stereo not drawn)	39*
N#Cc1sc2nc3c(c(-c4ccco4)c2c1N)CCCC3	13
CCOC(=O)C1CSC(CC(=O)Nc2ccc(Cl)c(Cl)c2)C(=O)N1 (stereo not drawn)	-9
COC(=O)c1cc(-c2c[nH]c3ccccc23)n[nH]1	-4
CCN1C2=NCCCN2c2cc(C)c(C)cc21	-3
Cc1cccc(C)c1OCC(=O)N/N=C/c1ccc2c(c1)OCO2	-5
CCN1N=C(c2ccccc2)Cn2c1nc1ccccc12	8
Nc1[nH]n2c(=O)cc(-c3ccccc3)nc2c1N=Nc1ccccc1	47*
CCOC(=O)C1C(=O)NC(C)C1c1ccccc1 (stereo not drawn)	-5
O=C(COC(=O)c1cc(-c2ccc(Cl)s2)nc2ccccc12)NCc1ccco1	32*
CCOC(=O)c1ccccc1NC(=O)CSc1nnc(C(C)C)n1CC	1
Oc1ccc2ccccc2c1C=Nc1ccccc1-c1nc2ccccc2[nH]1	14
CCCCC(=O)Nc1ccc(N2CCCC2)cc1	44*
COc1ccccc1-c1nc(-c2cccc(C)c2)no1	3
CCN(C(=O)CSc1nc2ccccc2n1CCc1ccccc1)C1CCS(=O)(=O)C1 (stereo not drawn)	-7
CCOc1ccc(N(C(C)C(=O)N/N=C(\C)c2cccc(NC(=O)c3ccccc3)c2)S(C)(=O)=O)cc1 (stereo not drawn)	5
Cc1cc(C)n(Cc2ccc(Cl)c(Cl)c2)c(=O)c1S(=O)(=O)c1ccccc1	-1
Cc1nn(-c2ccc(F)cc2)c2sc(C(=O)N3CCCCCC3)cc12	6
O=C(Nc1nc(-c2ccco2)c(-c2ccco2)s1)C1CC(=O)N(c2ccc3c(c2)OCCO3)C1 (stereo not drawn)	32*
SMILES	Artemis inh
O=C(Nc1ccc(N2CCCC2)cc1)C(c1ccccc1)c1ccccc1	52*
Cc1ccc(-c2cc(C(=O)NCc3ccco3)c3ccccc3n2)s1	3
Cc1ccc(NC(=O)c2cc(N3C(=O)C4CC=CCC4C3=O)ccc2N2CCOCC2)cc1Cl (stereo not drawn)	0
N#CC1(c2ccccc2)CCC(=NO)CC1 (stereo not drawn)	-4
CCCCNc1nc2ccccc2[nH]1	1
Cc1cc(C)cc(N2C(=O)CC(n3nc(C)cc3C)C2=O)c1 (stereo not drawn)	1
O=C(Cc1c(O)c2ccccc2[nH]c1=O)OC1CCCCC1	-1
CCOc1ccc2[nH]c(=O)c(CN(CC3CCCN3CC)C(=O)NCc3ccccc3)cc2c1 (stereo not drawn)	15
COCc1cc(=O)n2[nH]c(-c3ccsc3-n3c(C)ccc3C)cc2n1	24
C=CCOC(=O)c1cc(-c2ccc(/C=C3\C(=O)NC(=O)C(C#N)=C3C)o2)ccc1Cl	36*
Cc1c(C(=O)COC(C)(C)C)[nH]c2ccccc12	6
CCOC(=O)CSc1nc(N(C)C)nc(N(C)C#N)n1	1
O=C1C=C(NCc2ccc(Cl)c(Cl)c2)C2(CCCCC2)O1	2
COc1cc(/C=C/C(=O)N2CCN(CC(O)COc3ccccc3)CC2)cc(OC)c1OC (stereo not drawn)	-8
N=c1c(C(=O)NCc2ccccc2)cc2c(=O)n3ccccc3nc2n1Cc1ccco1	31*
O=C(c1ccccc1)c1cc2ccccc2o1	-1
CCOc1nc2ccccc2nc1C	-10
Cc1ccc(C(=O)N2CCN(c3ccc([N+](=O)[O-])c(NCc4ccco4)c3)CC2)cc1	31*
CCOc1cc(-c2ccc(N)c(OCC)c2)ccc1N	5
Cc1ccc(Nc2cc(C)nn2-c2nc(C)cc(=O)[nH]2)cc1	35*
CCN(CC)CCN1C(=O)C(=O)/C(=C(/O)c2ccc(OC)cc2)C1c1ccco1 (stereo not drawn)	-2
COc1cccc(OC)c1C(=O)N1CCN(Cc2ccccc2C)CC1	-5
CCC1(CC)NC(=O)N(CC(=O)Nc2sc3c(c2C(N)=O)CCC3)C1=O	18
CCOC(=O)c1c(CN2CCCCC2)n(C)c2ccc(OC)c(S(=O)(=O)c3ccccc3)c12	4
c1ccc(-c2nc3c(ccc4ccccc43)[nH]2)nc1	44*
SMILES	Artemis inh
Cc1ccc(-c2cc(C(=O)NCc3ccco3)c3ccccc3n2)o1	11
COc1cccc(C2NC(=O)c3sc(=S)n(-c4ccccc4)c3N2)c1 (stereo not drawn)	4
CCOc1ccc(C2CC(c3cccc(OC)c3OC)n3nnnc3N2)cc1Cl (stereo not drawn)	10
Cc1cc(C)c(C(N)=O)c(Nc2cccc3ccccc23)n1	34*
c1ccc2c(N3CCCC3)nc(-c3ccncc3)nc2c1	3
CCCC1(CCC)NC(=O)N(CC(=O)N2CCN(C(=O)c3ccco3)CC2)C1=O	-5
CNS(=O)(=O)c1cccc(C(=O)OC2CCCCC2=O)c1 (stereo not drawn)	-14
CCN(CC)c1ccc(NC(=O)CSc2nc3ccccc3c(=O)[nH]2)cc1	9
O=C1C(N2CCOCC2)=C(n2nnc3ccccc32)C(=O)c2ccccc21	36*
COC(=O)c1ccc(Cl)c(-c2ccc(/C=N/NC(=O)Nc3ccccc3)o2)c1	-2
COC(=O)c1sccc1-n1cccc1C(=O)NCc1ccccc1	-5
CCOc1c(Br)ccc2c1sc1nc[nH]c(=O)c12	-1
CCOC(=O)c1cc2c(=O)n3cccc(C)c3nc2n(CC2CCCO2)c1=NC(C)=O (stereo not drawn)	2
c1ccc2c(N3CCCCCC3)nc(-c3ccncc3)nc2c1	2
C=CCSC1=Nc2sccc2C2=NC(=O)CN12	3
Cn1c(OCc2ccc3c(c2)OCO3)nc2c1c(=O)n(Cc1cccc(Cl)c1)c(=O)n2C	4
O=C(COc1ccccc1C(=O)N/N=C\c1ccc(O)c(O)c1)N/N=C/c1ccc(O)c(O)c1	66*
Cc1csc(NC(=O)Cc2c[nH]c3ccccc23)n1	-3
CCOc1ccc(C(=O)Nc2ccc(N3CCCC3)cc2)cc1	27
COC(=O)[C@@H]1[C@@H](C#N)C2(c3ccccc3-c3ccccc32)N(c2ccc(Cl)cc2)N1C#N	40*
O=C(COC(=O)c1ccccc1NC(=O)c1ccco1)NCc1ccc2c(c1)OCO2	-1
COc1ccc(C(=O)c2c(C(F)(F)F)oc3c2C(=O)c2ccccc2C3=O)cc1	28
COc1ccc(C2CC(=O)Nc3ccccc3S2(=O)=O)cc1OC (stereo not drawn)	-10
COc1ccc(C)cc1-n1c(N)c(C#N)c(C#N)c1-c1ccc(OC)c(OC)c1OC	-4
O=C(Cc1cccs1)Nc1ccc(-c2nnc(-c3ccccc3)o2)cc1	-2
SMILES	Artemis inh
Cc1nc(COC(=O)c2c(C)nn(-c3ccccc3)c2C)cs1	0
Cc1cc2nc(SCCOC(=O)Nc3ccc(Cl)cc3)nc(C)c2cc1C	9
O=C(Nc1nc2n(n1)C(c1ccccc1)C=C(c1ccccc1)N2)c1ccco1 (stereo not drawn)	11
Cc1ccc2[nH]c(=O)c(CN(Cc3ccc4c(c3)OCO4)Cc3nnnn3Cc3ccco3)cc2c1	35*
Cc1ccccc1C(=O)NC(C)c1ccc2c(c1)CCCC2 (stereo not drawn)	-1
Cc1cc(NS(=O)(=O)c2ccc(NC(=O)CCc3ccccc3)cc2)no1	2
